Source: the supplement of paper PMC8866396
± gives the standard deviation of the averaged measurements.

Legend:
IL-6-GFP PC-9GR = test: cell viability (CCK-8 OD) relative to DMSO control (fraction of control); higher = more viable cells; conditions: compound concentration: 10 uM; treatment time: 48 h
In short: (§1)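 Compounds from a purchased library of 510 were each tested at a final 10 μM for 48 h on PC-9 and PC-9GR lung cancer cells plated at 3000 cells/well in 96-well plates. These cells overexpressed IL-6-GFP from a lentiviral construct. Viability came from CCK-8 absorbance, given as the optical density of each well over that of the vehicle control well, across independent replicates numbering two.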

IL-6-GFP PC-9 = test: as above; conditions: compound concentration: 10 uM; treatment time: 48 h
In short: as §1

Structure (SMILES)	cell viability (IL-6-GFP PC-9GR)	cell viability (IL-6-GFP PC-9)
CN(C)C(=O)c1cc2cnc(Nc3ccc(N4CCNCC4)cn3)nc2n1C1CCCC1 [Ribociclib (LEE011)]	1.29 ± 0.4	1.01 ± 0.029
CC(C)C1C(=O)NC(CCCNC(=N)N)C(=O)NCC(=O)NC(CC(=O)O)C(=O)NC(Cc2ccccc2)C(=O)N1C.O=C(O)C(F)(F)F (stereo not drawn)	1.13 ± 0.28	1.26 ± 0.087
Cc1ccc(Nc2c(F)cccc2Cl)c(CC(=O)O)c1 [Lumiracoxib]	0.626 ± 0.15	0.853 ± 0.29
COc1cc(-c2coc3cc4c(c(OC)c3c2=O)OCO4)cc(OC)c1OC [Irisflorentin]	0.826 ± 0.2	1.04 ± 0.12
C/C=C(/C)C(=O)OC1C(OC(C)=O)C2(CO)C(O)CC3(C)C(=CCC4C5(C)CCC(OC6OC(C(=O)O)C(OC7OC(CO)C(O)C(O)C7O)C(O)C6OC6OC(CO)C(O)C(O)C6O)C(C)(CO)C5CCC43C)C2CC1(C)C (stereo not drawn) [Escin]	0.999 ± 0.079	1.14 ± 0.22
Cl.Cl.O=C(O)COCCN1CCN(C(c2ccccc2)c2ccc(Cl)cc2)CC1 (stereo not drawn) [Cetirizine DiHCl]	1.08 ± 0.0043	1.02 ± 0.033
NC(=O)Cc1cccc(C(=O)c2ccccc2)c1N [Nepafenac]	1.07 ± 0.029	0.958 ± 0.1
CC(=O)O.CCNC(=O)C1CCCN1C(=O)C(CCCNC(=N)N)NC(=O)C(CC(C)C)NC(=O)C(CC(C)C)NC(=O)C(Cc1ccc(O)cc1)NC(=O)C(CO)NC(=O)C(Cc1c[nH]c2ccccc12)NC(=O)C(Cc1c[nH]cn1)NC(=O)C1CCC(=O)N1 (stereo not drawn) [Leuprolide Acetate]	1.16 ± 0.31	1.28 ± 0.073
CC(CN1c2ccccc2Sc2ccccc21)N(C)C.Cl (stereo not drawn) [Promethazine HCl]	0.929 ± 0.013	1.05 ± 0.051
O=C(c1cc(Cc2n[nH]c(=O)c3ccccc23)ccc1F)N1CCN(C(=O)C2CC2)CC1	1.09 ± 0.081	1.16 ± 0.37
OCC1OC(c2ccc(Cl)c(Cc3ccc(OC4CCOC4)cc3)c2)C(O)C(O)C1O (stereo not drawn)	1.05 ± 0.13	0.905 ± 0.058
C=CC1CC1(NC(=O)C1CC(Oc2ncc(OC)c3ccc(Cl)cc23)CN1C(=O)C(NC(=O)OC(C)(C)C)C(C)(C)C)C(=O)NS(=O)(=O)C1CC1 (stereo not drawn) [Asunaprevir]	1.24 ± 0.26	1.05 ± 0.46
N#Cc1cc(NC(=O)C(=O)O)c(Cl)c(NC(=O)C(=O)O)c1.NC(CO)(CO)CO.NC(CO)(CO)CO [Lodoxamide Tromethamine]	1.14 ± 0.25	1.09 ± 0.083
CC1=C(/C=C/C(C)=C/C=C/C(C)=C/C(=O)Nc2ccc(O)cc2)C(C)(C)CCC1 [Fenretinide]	0.47 ± 0.12	0.449 ± 0.14
CC1(C)CCC(CN2CCN(c3ccc(C(=O)NS(=O)(=O)c4ccc(NCC5CCOCC5)c([N+](=O)[O-])c4)c(Oc4cnc5[nH]ccc5c4)c3)CC2)=C(c2ccc(Cl)cc2)C1 [Venetoclax (ABT-199, GDC-0199)]	0.907 ± 0.17	1.03 ± 0.15
CN1CCC(=C2c3ccccc3CCc3sccc32)CC1.O=C(O)CC(O)C(=O)O [Pizotifen Malate]	1.41 ± 0.064	1.22 ± 0.16
CN(C(=O)c1c(O)c2ccccc2n(C)c1=O)c1ccccc1 [Roquinimex]	0.937 ± 0.35	1.15 ± 0.038
COc1c(OC2OC(CO)C(O)C(O)C2O)cc2c(c1OC)-c1ccc(SC)c(=O)cc1C(NC(C)=O)CC2 (stereo not drawn) [Thiocolchicoside]	1.18 ± 0.26	1.2 ± 0.12
O=C1CCCC2C3CCC[N+]4([O-])CCCC(CN12)C34 (stereo not drawn) [Oxymatrine]	1.47 ± 0.16	1.33 ± 0.068
CCOC(=O)c1ccc(OC(=O)CCCCCNC(=N)N)cc1.CS(=O)(=O)O [Gabexate Mesylate]	1.14 ± 0.069	0.801 ± 0.071
O=C(Nc1cnn2ccc(N3CCCC3c3cc(F)ccc3F)nc12)N1CCC(O)C1.O=S(=O)(O)O (stereo not drawn) [Larotrectinib (LOXO-101) sulfate]	0.802 ± 0.05	1.14 ± 0.12
Cn1cnc2c(F)c(Nc3ccc(Br)cc3F)c(C(=O)NOCCO)cc21	0.812 ± 0.043	1.2 ± 0.19
COc1cc2nccc(Oc3ccc(NC(=O)NC4CC4)c(Cl)c3)c2cc1C(N)=O [Lenvatinib (E7080)]	1.11 ± 0.064	0.9 ± 0.081
COc1c2occc2cc2ccc(=O)oc12 [Methoxsalen]	0.933 ± 0.062	0.839 ± 0.23
C=CC1CN2CCC1CC2C(O)c1ccnc2ccc(OC)cc12.Cl.O.O (stereo not drawn) [Quinine HCl Dihydrate]	1.2 ± 0.21	1.19 ± 0.04
CS(=O)(=O)O.Cc1ccc(NC(=O)c2ccc(CN3CCN(C)CC3)cc2)cc1Nc1nccc(-c2cccnc2)n1 [Imatinib Mesylate (STI571)]	1.26 ± 0.07	1.1 ± 0.1
CNC(=O)c1c(C)oc2cc(Oc3ncnc4cc(OC)c(OC)cc34)ccc12 [Fruquintinib]	1.04 ± 0.12	1.12 ± 0.08
NCCc1c[nH]cn1 [Histamine]	1.05 ± 0.16	1.29 ± 0.22
CN1C(=O)/C(=C2/C(=O)Nc3ccccc32)c2ccccc21 [Meisoindigo]	1.39 ± 0.44	1.02 ± 0.21
